Screening data (PubChem)
Hits are enriched below; roughly 1.6% of the tested compounds scored in any of these assays.
KCNQ2 block = KCNQ2 (rat) channel inhibition; O88943; CHO-K1 KCNQ2, FluxOR thallium flux, 20 min; active compounds read low; B-score at 10 µM; 1.1% of 310,000 active;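 active = fluorescence ratio B-score at most minus 3 library SDs, with starting brightness B-score within 2 library SDs, cut at about -5.5 in these data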
Target sequence (O88943 whole entry, looked up): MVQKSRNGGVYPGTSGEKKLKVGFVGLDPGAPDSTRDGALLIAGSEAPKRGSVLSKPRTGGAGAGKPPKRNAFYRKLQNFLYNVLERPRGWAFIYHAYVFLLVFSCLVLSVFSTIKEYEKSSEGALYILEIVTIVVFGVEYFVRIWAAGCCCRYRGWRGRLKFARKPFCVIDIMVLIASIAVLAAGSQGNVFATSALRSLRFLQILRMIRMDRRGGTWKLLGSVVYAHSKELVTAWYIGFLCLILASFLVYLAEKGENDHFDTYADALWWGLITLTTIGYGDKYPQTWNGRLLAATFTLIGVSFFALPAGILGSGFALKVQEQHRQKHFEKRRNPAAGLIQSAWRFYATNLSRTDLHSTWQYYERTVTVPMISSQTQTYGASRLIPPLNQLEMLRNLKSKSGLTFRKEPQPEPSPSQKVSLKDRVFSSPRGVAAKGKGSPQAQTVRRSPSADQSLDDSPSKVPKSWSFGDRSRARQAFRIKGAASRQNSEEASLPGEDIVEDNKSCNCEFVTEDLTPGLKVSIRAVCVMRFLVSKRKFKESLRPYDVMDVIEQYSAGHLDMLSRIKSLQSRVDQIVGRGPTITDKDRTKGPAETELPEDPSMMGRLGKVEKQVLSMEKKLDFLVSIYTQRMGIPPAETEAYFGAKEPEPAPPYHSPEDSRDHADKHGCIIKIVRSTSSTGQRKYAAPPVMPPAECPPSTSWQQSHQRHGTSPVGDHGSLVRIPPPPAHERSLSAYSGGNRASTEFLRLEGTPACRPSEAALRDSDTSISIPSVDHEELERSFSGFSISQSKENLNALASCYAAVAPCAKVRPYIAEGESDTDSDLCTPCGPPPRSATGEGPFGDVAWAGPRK
KCNQ2 pot = enhances the rat KCNQ2 potassium channel; O88943; CHO-K1 KCNQ2, FluxOR thallium flux fluorescence; active compounds read high; B-score at 10 µM; 0.54% of 310,000 active; AID 2239;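 active = fluorescence ratio B-score at least 3 SD of library B-scores, with initial fluorescence B-score within 3 of them, cut at about 5.3 in these data; same plate scores as AID 2156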;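 note: B-score of peak minus minimum over baseline fluorescence ratio after K+ and Tl+ stimulus; positive B-score means potentiation of KCNQ2 with more thallium influx and brighter signal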
A number is an active result; i = inactive; nt = no result given.

SMILES	KCNQ2 block	KCNQ2 pot
COc1ccc(CNC(=S)Nc2ccccc2Cl)cc1	i	i
O=C(NCc1cccnc1)c1sc2cc(Cl)ccc2c1Cl	i	i
CCn1c(NCc2c[nH]c3ccccc23)nc2ccccc21	-6.51	i
CS(=O)(=O)c1ccc(C(=O)Nc2ccc(N3CCCCC3)cc2)c(Cl)c1	i	i
CC1(C)C2CCC1(C)C(OC(=O)CC(=O)O)C2 (configuration not stated)	-8.22	i
COc1ccc(S(=O)(=O)N2CCC(C(=O)N3CCN(C)CC3)CC2)cc1Cl	i	nt
Brc1ccc(CNCc2cccs2)cc1	i	nt
CCOc1ccc(CCNC(=O)c2cc3sc(Cl)cc3n2C)cc1OCC	i	nt
CCOC(=O)C1=C(C)NC(=S)NC1c1ccc(-c2ccc(Cl)cc2)o1 (configuration not stated)	i	7.8
Cc1ccc(S(=O)(=O)/N=C/c2c(O)ccc3ccccc23)cc1	i	nt
Cc1cccc2c(C(=O)Nc3ccc(Br)cc3)cc(-c3ccccn3)nc12	i	i
CCOC(=O)c1ccc(NC(=O)COc2ccccc2CNCCc2ccccc2)cc1	-6.8	i
O=C(Cc1c(F)cccc1Cl)Nc1ccccc1N1CCCCC1	i	nt
COc1cccc(-c2nn(-c3ccccc3)cc2C(=O)n2nnc3ccccc32)c1	-6.4	i
Cn1c(SCC(=O)Nc2ccc3c(c2)OCCO3)nnc1-c1cccnc1	i	nt
Cn1c(Cn2c(=O)sc3ccccc32)nnc1SCC(=O)N1CCCCCC1	i	i
C/C(=N/NC(=O)c1cn(-c2cccc(C)n2)cn1)c1ccc(C)cc1	i	nt
CCCCCCC(=O)N/N=C/c1ccco1	i	9.98
Cc1cccc(NC(=O)c2ccco2)c1C	i	nt
O=[N+]([O-])c1ccc(/C=N/Nc2nc(N3CCCCC3)nc(N3CCCCC3)n2)cc1	i	nt
COc1ccc(-c2csc(N(CC(C)C)C(=O)c3ccco3)n2)cc1	i	nt
CCCc1nc2ccc(NC(C)=O)cc2c(=O)n1Cc1ccccc1Cl	i	nt
Cc1cc(C)n(/N=C/c2ccccc2O)c(=O)c1	i	nt
Cc1occc1-c1nnc(SCC(=O)c2ccc(F)cc2)n1Cc1ccco1	i	nt
Cc1ccc(C(=O)NCc2ccccc2)cc1Br	i	i
SMILES	KCNQ2 block	KCNQ2 pot
COc1ccc(-c2csc(/C(C#N)=C(\O)CSc3nccn3C)n2)cc1OC	i	i
COc1ccc(Br)cc1-c1nc(C)c(C(C)=O)n1O	-7.19	i
O=C(c1cccn2c(=O)c3ccc(Cl)cc3nc12)N1CCN(Cc2ccc3c(c2)OCO3)CC1	-5.85	i
CCOC(=O)c1nn(-c2ccccc2C)c2nc(CC(C)C)c(C#N)c(=O)n12	i	i
CCOC(=O)CSc1ncc(OC)c(Sc2ccc(Cl)cc2)n1	i	nt
CCN1C(=O)[C@H]2[C@@H](c3ccc(C)cc3)N3C(=O)N(c4ccc(C)cc4)C(=O)[C@@]3(C)[C@H]2C1=O	i	i
Cc1ccc(NC(=O)C[n+]2ccccc2)cc1C	i	i
CC[C@@H](C(=O)[C@@H](C)[C@@H](O)[C@H](C)CCc1ccc(C)c(O)c1C(=O)O)[C@H]1O[C@](CC)([C@H]2CC[C@](O)(CC)[C@H](C)O2)C[C@@H]1C	i	27.4
O=C(NCC(c1ccco1)N1CCc2ccccc2C1)c1ccc(Cl)c([N+](=O)[O-])c1 (configuration not stated)	-5.76	i
O=C(NCCc1ccc(Cl)cc1)c1cc(-c2ccccn2)nc2ccccc12	-6.53	i
COc1c(CC=C(C)C)cc(C2CC(=O)c3c(O)cc(O)cc3O2)c(CC=C(C)C)c1O (configuration not stated)	-5.82	i
Cc1cccc(S(=O)(=O)N(CC(=O)Nc2ccccc2C)Cc2ccco2)c1	-5.8	i
COc1cc(NC(=O)C(=O)NNC(=O)C2CCCCC2)c(OC)cc1Cl	i	9.8
CCOC(=O)c1sc2nc(N3CCOCC3)c3c(c2c1N)CCC3	i	nt
O=c1c2sccc2[nH]c(=S)n1-c1ccccc1	i	i
O=C(NC(=S)Nc1cc(S(=O)(=O)N2CCOCC2)ccc1N1CCOCC1)c1ccco1	i	nt
COc1ccc(C)cc1Nc1n[n+](-c2ccccc2)c(-c2ccc(C(=O)O)cc2)s1	i	i
Cc1cccc(-c2cc(C(=O)Nc3ccncc3)c3ccccc3n2)c1	i	nt
CCN1CCSc2ccc(C(=O)NCc3ccccc3Br)cc21	-6.14	i
O=C(c1cccc(Cl)c1)N1CCN(Cc2ccc3c(c2)OCO3)CC1	i	nt
Cc1nc(NC(=O)CSc2nnc(-c3ccc4c(c3)OCO4)o2)c(Cl)cc1Cl	i	18
CCC(=O)N(Cc1ccco1)c1nc(-c2ccc(OC)cc2)cs1	i	nt
CC(=O)Nc1ccccc1OCC(=O)NCCC1=CCCCC1	i	i
COc1ccc(S(=O)(=O)N2Cc3ccccc3CC2C(=O)Nc2ccc3c(c2)OCO3)cc1 (configuration not stated)	i	nt
CCOC(=O)c1c(NC(=O)C(Sc2ccccc2)c2ccccc2)sc(C(=O)N(C)C)c1C (configuration not stated)	-5.85	i
SMILES	KCNQ2 block	KCNQ2 pot
CCOC(=O)CC1(NC(=O)C2CCC(=O)N(CCc3ccccc3)C2)CCCCC1 (configuration not stated)	-6.3	i
Cc1occc1C(=O)N1CCN(C(c2ccccc2)c2ccccc2)CC1	-6.4	i
CCOC(=O)CSc1nc(COc2ccccc2)nc2ccccc12	i	nt
CCc1ccc(OCC(=O)Nc2ccncc2)c(Br)c1	i	i
CN(CC(=O)NC(c1ccccc1)c1ccccc1)Cc1nc2ccccc2c(=O)[nH]1	-6.64	i
Cc1cc(C)cc(N(CC(=O)NC2CCCCC2)C(=O)c2ccc(C)s2)c1	i	nt
CCOC(=O)C1[C@H]2C(=O)N(CCCOC)C[C@]23C=C[C@H]1O3 (some centres not stated)	i	i
CCCOC(=O)/C(=C\C=C\c1ccccc1)NC(=O)c1ccccc1	i	nt
COc1ccccc1CNC(=O)CN(Cc1ccc(Cl)cc1)S(C)(=O)=O	-5.9	i
O=C(COC(=O)C1CCN(c2ccc(C(F)(F)F)cn2)CC1)c1ccccc1Cl	i	nt
C/C(=N\NC(=O)c1ccoc1C)c1cccc2ccccc12	i	11.7
O=C1CC(c2ccc(O)c(O)c2)Oc2cc(O)cc(O)c21 (configuration not stated)	i	i
COc1ccc(N(CC(=O)N2CCc3ccccc3C2)S(=O)(=O)c2ccccc2)cc1	i	nt
CCN(CC)C(=O)c1ccc(COc2ccccc2Cl)o1	i	i
O=C(O)C1=C(Nc2ccccc2)OCC1=O	i	i
COc1cccc(-n2c(CN3CCN(c4cccc(C)c4)C(C)C3)nc3ccc([N+](=O)[O-])cc3c2=O)c1 (configuration not stated)	-5.78	i
Cc1ccc(NC(=O)/C=C\C(=O)O)c([N+](=O)[O-])c1	i	nt
CC(C)NC(=O)c1cc2n(n1)C(C(F)(F)F)CC(c1ccco1)N2 (configuration not stated)	i	nt
Cc1cc(C(=O)N2CCCC2C(=O)O)c(C)o1 (configuration not stated)	i	i
Cc1ccccc1OC1=NS(=O)(=O)c2ccccc21	i	nt
O=C(CSCc1ccccc1)N1CCN(c2ccccc2)CC1	i	nt
